A number with no mark means an inactive call. Records with an inconclusive call do not appear. The source made the active and inactive calls. Unless noted, calls come from the whole dose curve; as a rule, active = well fitted curve in the direction sought with a large enough effect; inconclusive = small, poorly fitted or top-dose-only effect, or another doubt; inactive = no such curve, though single readings can be large; an effect the other way counts as inactive or inconclusive.

Assay [1] deals with Rap guanine nucleotide exchange factor 3 (Homo sapiens) (UniProt O95398). Kind of assay: Confirmatory qHTS for antagonist of cAMP-regulated guanine nucleotide exchange factor 3 (EPAC1) (AID 1645880).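 Note: plate controls were DMSO only for no effect and full effect of the ATA control for full effect; nearly all actives have a fitted effect of over 55% in size.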 The following applies: EPAC1 Rap1B-BODIPY-GDP exchange, fluorescence; activity, negative = inhibition: at 115 µM (top of the series). The procedure, abridged: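 Nucleotide exchange uses 100 nM EPAC1, 250 nM RAP1B-BODIPY-GDP and 50 uM GDP, with compounds in a concentration-titration series. After 5 min at room temperature, fluorescence (480 nm ex/540 nm em) is read every 5 min for 30 min. Data are normalized to control ATA and DMSO.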
Rap guanine nucleotide exchange factor 3 (Homo sapiens), sequence (O95398 whole entry, looked up): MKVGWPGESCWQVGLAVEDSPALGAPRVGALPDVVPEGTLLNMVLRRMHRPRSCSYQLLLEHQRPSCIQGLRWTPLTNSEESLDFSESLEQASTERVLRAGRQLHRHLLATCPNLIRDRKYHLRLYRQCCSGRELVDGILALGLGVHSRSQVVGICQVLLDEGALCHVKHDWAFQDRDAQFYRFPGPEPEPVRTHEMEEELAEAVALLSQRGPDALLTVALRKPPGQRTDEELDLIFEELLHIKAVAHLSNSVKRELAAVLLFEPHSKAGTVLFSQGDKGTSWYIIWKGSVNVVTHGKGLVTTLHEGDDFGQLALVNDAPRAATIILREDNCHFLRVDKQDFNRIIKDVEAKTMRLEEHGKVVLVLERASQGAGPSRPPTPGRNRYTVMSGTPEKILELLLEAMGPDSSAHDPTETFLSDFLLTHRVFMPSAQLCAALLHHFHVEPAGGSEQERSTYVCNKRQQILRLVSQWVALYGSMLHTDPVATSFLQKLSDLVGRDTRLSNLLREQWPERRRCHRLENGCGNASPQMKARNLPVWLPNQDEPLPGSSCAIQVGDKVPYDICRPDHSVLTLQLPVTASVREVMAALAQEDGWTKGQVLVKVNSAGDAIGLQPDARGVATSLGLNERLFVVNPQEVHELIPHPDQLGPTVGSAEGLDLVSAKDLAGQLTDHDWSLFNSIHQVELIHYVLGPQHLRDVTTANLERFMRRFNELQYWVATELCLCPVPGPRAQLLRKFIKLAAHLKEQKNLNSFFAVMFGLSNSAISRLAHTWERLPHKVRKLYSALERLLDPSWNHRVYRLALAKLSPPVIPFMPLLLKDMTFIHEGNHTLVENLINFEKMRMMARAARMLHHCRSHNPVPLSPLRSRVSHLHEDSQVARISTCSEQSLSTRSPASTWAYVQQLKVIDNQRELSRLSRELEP
Background: Quantitative high-throughput screening tests each substance at several concentrations.

Assay [2] has the same target. Briefly: Confirmatory qHTS for agonist of cAMP-regulated guanine nucleotide exchange factor 3 (EPAC1) (AID 1645881).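 Note: EPAC1 catalysed release of BODIPY-GDP from Rap1B seen as fluorescence loss; 100% = effect of cAMP agonist control; nearly all actives have a fitted effect of over 75% in size.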
In assay [3] the target is Rap guanine nucleotide exchange factor 4 (Homo sapiens) (UniProt Q8WZA2). Briefly: Confirmatory qHTS for agonist of cAMP-regulated guanine nucleotide exchange factor 4 (EPAC2) (AID 1645884).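 Note: nucleotide exchange releases bodipy-GDP from Rap1 and this lowers its fluorescence; % is set by controls: 0 for no effect and ±100 for the full control effect; nearly all actives have a fitted effect of over 65% in size.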
Rap guanine nucleotide exchange factor 4 (Homo sapiens), sequence (Q8WZA2 whole entry, looked up): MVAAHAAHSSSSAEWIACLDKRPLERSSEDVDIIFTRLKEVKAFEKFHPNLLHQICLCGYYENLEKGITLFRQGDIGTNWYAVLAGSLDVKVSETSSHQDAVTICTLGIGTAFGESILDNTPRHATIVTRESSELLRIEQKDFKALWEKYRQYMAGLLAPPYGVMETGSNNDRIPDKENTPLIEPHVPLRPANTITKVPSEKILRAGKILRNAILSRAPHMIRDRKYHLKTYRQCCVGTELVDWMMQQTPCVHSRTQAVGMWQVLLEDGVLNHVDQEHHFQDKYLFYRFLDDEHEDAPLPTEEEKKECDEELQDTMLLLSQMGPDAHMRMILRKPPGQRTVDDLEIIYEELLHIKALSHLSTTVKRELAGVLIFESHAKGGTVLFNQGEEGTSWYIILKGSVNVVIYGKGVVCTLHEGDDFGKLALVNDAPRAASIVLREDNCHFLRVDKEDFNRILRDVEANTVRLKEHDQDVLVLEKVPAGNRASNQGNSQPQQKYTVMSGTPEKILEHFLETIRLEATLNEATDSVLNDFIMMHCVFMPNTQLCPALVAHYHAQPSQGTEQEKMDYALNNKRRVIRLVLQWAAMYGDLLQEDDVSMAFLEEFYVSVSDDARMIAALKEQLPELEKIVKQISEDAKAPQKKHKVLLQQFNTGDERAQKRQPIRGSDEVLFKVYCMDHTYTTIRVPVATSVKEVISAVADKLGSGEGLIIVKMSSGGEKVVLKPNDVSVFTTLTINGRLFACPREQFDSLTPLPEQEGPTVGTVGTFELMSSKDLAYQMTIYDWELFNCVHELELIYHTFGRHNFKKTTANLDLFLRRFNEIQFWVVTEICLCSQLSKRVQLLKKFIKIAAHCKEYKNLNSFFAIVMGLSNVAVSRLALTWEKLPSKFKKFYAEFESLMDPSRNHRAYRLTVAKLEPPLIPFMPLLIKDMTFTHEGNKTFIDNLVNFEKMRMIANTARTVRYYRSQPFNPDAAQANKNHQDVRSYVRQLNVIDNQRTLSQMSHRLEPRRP
Assay [4] has the same target. Briefly: Confirmatory qHTS for antagonist of cAMP-regulated guanine nucleotide exchange factor 4 (EPAC2) (AID 1645885). Note: nearly all actives have a fitted effect of over 25% in size. Note: potency is the fitted concentration of half-maximal effect.
Assay [5] deals with Rap guanine nucleotide exchange factor 3 (Homo sapiens) (UniProt O95398). Kind of assay: Counterscreen qHTS for antagonist of cAMP-regulated guanine nucleotide exchange factor 3 (EPAC1) (AID 1645888).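 Note: fluorescence loss as bound BODIPY-GDP is released from Rap1B; % of control where 0% means no effect.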 The method, boiled down:
(§1)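 Rap1B–BODIPY-GDP (250 nM) with 50 uM GDP; compounds pin-transferred to 9.74 nM–152 uM final (activator) or from 7.32 nM upwards (inhibitor). Fluorescence Ex/Em 480/540 nm read at 5 and 30 min, then after adding cAMP or buffer, at room temperature.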
(In general: A counterscreen serves to expose hits that act by an unwanted route or on another target.)

For assay [6] the target is unchanged. Kind of assay: Counterscreen qHTS for agonist of cAMP-regulated guanine nucleotide exchange factor 3 (EPAC1) (AID 1645889). Note: % of control where 0% means no effect; nearly all actives have a fitted effect of over 40% in size. The procedure, abridged: as §1
The nature of assay [7]: HepG2 viability counterscreen (readout 2: ATP content) against the NCATS DSHEA and TCM libraries (AID 1794840).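 Note: HepG2 cells exposed to substances for about 24 h; 0% is about no effect.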 The method, boiled down: (§2)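 Readout 1: cellular protease activity, GF-AFC substrate (25 uM final, 30 min, fluorescence 380/510 nm). Readout 2: ATP content by CellTiter-Glo luminescence after 30 min at RT. Both follow ~24 h exposure of HepG2 cells (1,000/well) to substances.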

Assay [8] can be described thus: HepG2 viability counterscreen (readout 1: protease activity) against the NCATS DSHEA and TCM libraries (AID 1794841).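 Note: cells exposed to compounds for about 24 h before the protease read; 0% is about no effect.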 The method, boiled down: as §2
Assay [9] has as its target Cytochrome P450 3A4 (Homo sapiens) (UniProt P08684). Briefly: qHTS for inhibitors of CYP3A4 against the NCATS DSHEA and TCM libraries (AID 1919971).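 Note: % is set by controls: 0 for no effect and ±100 for the full control effect; inhibition lowers luminescence from luciferin made by CYP3A4.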 The method, boiled down: (§3)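 Read-out is luminescence after P450-Glo detection (30 min, RT). Before that: 15 min compound–enzyme preincubation, then 30-45 min reaction with 1x NADPH regeneration solution, substrate concentration isoform-specific.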

The target of assay [10] is Cytochrome P450 2D6 (Homo sapiens) (UniProt P10635). Kind of assay: qHTS for inhibitors of CYP2D6 against the NCATS DSHEA and TCM libraries (AID 1919972). Note: % is set by controls: 0 for no effect and ±100 for the full control effect. The method, boiled down: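 Luminescent P450-Glo read-out of CYP2D6 turnover of a luciferin substrate after NADPH-driven reaction of 30-45 min at room temperature. Compounds were first preincubated 15 min with enzyme at titrated concentrations; quinidine was the intraplate control.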
Cytochrome P450 2D6 (Homo sapiens), sequence (P10635 whole entry, looked up): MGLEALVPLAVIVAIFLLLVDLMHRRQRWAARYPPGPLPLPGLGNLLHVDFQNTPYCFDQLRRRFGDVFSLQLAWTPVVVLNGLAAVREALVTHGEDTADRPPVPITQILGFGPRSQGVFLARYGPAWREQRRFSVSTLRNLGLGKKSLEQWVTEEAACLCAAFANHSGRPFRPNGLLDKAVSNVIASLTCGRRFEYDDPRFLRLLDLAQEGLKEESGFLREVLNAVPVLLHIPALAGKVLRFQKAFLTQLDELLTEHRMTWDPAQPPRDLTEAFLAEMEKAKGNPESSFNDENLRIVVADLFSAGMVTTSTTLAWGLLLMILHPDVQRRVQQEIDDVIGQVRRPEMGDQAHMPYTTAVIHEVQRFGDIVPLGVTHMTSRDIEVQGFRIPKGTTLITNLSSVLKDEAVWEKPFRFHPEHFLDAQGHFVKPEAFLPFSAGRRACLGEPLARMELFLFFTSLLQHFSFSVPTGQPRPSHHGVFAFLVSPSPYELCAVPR

Assay [11] has as its target Cytochrome P450 2C9 (Homo sapiens) (UniProt P11712). Kind of assay: qHTS for inhibitors of CYP2C9 against the NCATS DSHEA and TCM libraries (AID 1919973).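 Note: luminogenic pro-luciferin CYP2C9 substrate turned into luciferin with NADPH regeneration; % is set by controls: 0 for no effect and ±100 for the full control effect.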 The procedure, abridged: as §3
Assay [12] can be described thus: KB-3-1 P-gp reporter qHTS against the NCATS DSHEA and TCM libraries (AID 1919975). Note: 0% is about no effect. The method, boiled down:
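Cell viability by CellTiter-Glo luminescence following ~72 h compound exposure (concentration-response). Uses parental, non-P-gp-overexpressing KB-3-1 line, 500 cells/well in DMEM/10% FBS, attached ~4 h before dosing.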

For assay [13], the target named is Cytochrome P450 1A2 (Homo sapiens) (UniProt P05177). Briefly: qHTS for inhibitors of CYPIA2 against the NCATS DSHEA and TCM libraries (AID 1919976).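 Note: light from luciferin formed by CYP1A2 from a pro-luciferin substrate; % is set by controls: 0 for no effect and ±100 for the full control effect.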 The procedure, abridged: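 CYP1A2 + luciferin substrate, 100 mM KPO4-type buffer; cmpd 15 min RT; 1x NADPH regen, 30-45 min RT dark; detection reagent 30 min RT; luminescence. Minus-enzyme wells as background; furafylline intraplate control.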

Assay [14] in a line: qHTS Counterscreen for compound interference against the NCATS DSHEA and TCM libraries (AID 1919978).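 Note: compounds preincubated with 1 µM D-luciferin or buffer before detection reagent; % of control where 0% means no effect.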 The conditions noted are these: firefly luciferase detection reagent interference, luminescence. The procedure, abridged: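 With 1 uM D-luciferin or phosphate buffer only, compounds at final 19.5 nM–39.8 uM were incubated for 15 min at room temperature. Luciferase detection reagent was then added, and luminescence was measured after a further 30 min at room temperature.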

Assay [15] is described as follows: Dual reporter qHTS for agonist of Pregnane X Receptor (hPXR) against the NCATS DSHEA and TCM libraries: Fluorescence readout (AID 1920058). Note: 0% is about no effect. The method, boiled down:
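HepG2 hPXR-Luc, 2000 cells/well, 5 h attach; cpds ~24 h, 37 °C/5% CO2; CellTiter-Fluor 1 h; fluor. Ex/Em 405/540 nm = viability.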

The target in assay [16] is Nuclear receptor subfamily 1 group I member 2 (Homo sapiens) (UniProt O75469). Kind of assay: Dual reporter qHTS for agonist of Pregnane X Receptor (hPXR) against the NCATS DSHEA and TCM libraries: Luminescence readout (AID 1920059). Note: 0% is about no effect. The procedure, abridged:
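hPXR-Luc HepG2 cells, 2000/well in 5% charcoal-stripped FBS medium, attached 5 h, then exposed 24 h at 37C to compounds. Viability by CellTiter-Fluor, then luciferase luminescence with ONE-Glo.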

Assay [17] can be described thus: Dual reporter qHTS for antagonist of Pregnane X Receptor (hPXR) against the NCATS DSHEA and TCM libraries: Fluorescence Readout (AID 1920061). Note: 0% is about no effect. The procedure, abridged:
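hPXR-Luc HepG2 cells exposed 24 h at 37 C to compounds with 2 uM rifampicin in antagonist mode; luciferase luminescence measured by ONE-Glo, with CellTiter-Fluor viability read beforehand.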

A short description of assay [18]: AP1 Signaling Pathway (AID 357; active = well fitted curve in either direction with a large enough effect, not every such curve was filed as active;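 note: ME-180 reporter cells stimulated with EGF at its EC50 level; % is set by controls: 0 for no effect and ±100 for the full control effect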). The conditions noted are these: ME-180 AP-1-bla reporter, EGF-induced, beta-lactamase ratio, 5 h; at 7.69 µM (top of the series) unless noted. The procedure, abridged: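 A ratiometric CCF4 readout (405 nm excitation; 460 and 530 nm emission) quantified AP-1-driven beta-lactamase in ME-180 cells after 5 h with compound and EC50 EGF; AC50 values were derived for activators and inhibitors.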

The nature of assay [19]: NFAT Signaling Pathway (AID 444; active = well fitted curve in either direction with a large enough effect, not every such curve was filed as active). The following applies: Jurkat NFAT-bla M1, carbachol, beta-lactamase ratio, 5 h; at 7.69 µM (top of the series) unless noted. The method, boiled down:
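Jurkat cells with NFAT-driven β-lactamase reporter and co-expressed M1 receptor, stimulated with carbachol (final 1 uM, ~EC50), compound titration, 5 h at 37 °C. CCF4 loaded 1 h at RT; 460/530 nm ratio gave %activity and AC50.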

Assay [20] can be described thus: Stat Signaling Pathway (AID 446; active = well fitted curve in either direction with a large enough effect, not every such curve was filed as active). The procedure, abridged: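 ME-180 cells carrying a SIE-driven beta-lactamase reporter are stimulated with 40 pM IL-6 for 5 h at 37C in the presence of compound. The 460/530 nm FRET substrate ratio is read after 2.5 h at RT. Data are normalised to 300 pM IL-6 and to 125 nM JAK inhibitor controls.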
Assay [21] addresses Glucocorticoid receptor (Homo sapiens) (UniProt P04150). Kind of assay: GR-GFP Redistribution (AID 450;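 active = compounds whose dose series gives a full or clear partial fitted curve of increased nuclear translocation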; note: potency is the fitted concentration of half-maximal effect). The following applies: U2OS GR-GFP nuclear translocation, laser cytometry, 2 h.
A short description of assay [22]: qHTS Assay for Identification of Small Molecule Agonists for Hypoxia Response Element Signaling Pathway (AID 914; active = well fitted activation curve with a large enough effect in the signal ratio, with a control signal flat, not every such curve was filed as active; the % refers to the signal ratio; note: % of control where 0% means no effect). The conditions noted are these: ME-180 (cervical carcinoma) HRE-bla reporter, beta-lactamase ratio, CoCl2, 17 h; activation: hits give high values. The method, boiled down: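 In Opti-MEM containing 0.5% dialyzed FBS and 10 mM HEPES, ME-180 HRE-bla cells received a compound titration and EC50 CoCl2. They were incubated 17 hours, then CCF4-loaded 2.5 hours at room temperature before ratio reading.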

Glucocorticoid receptor (Homo sapiens), sequence (P04150 whole entry, looked up): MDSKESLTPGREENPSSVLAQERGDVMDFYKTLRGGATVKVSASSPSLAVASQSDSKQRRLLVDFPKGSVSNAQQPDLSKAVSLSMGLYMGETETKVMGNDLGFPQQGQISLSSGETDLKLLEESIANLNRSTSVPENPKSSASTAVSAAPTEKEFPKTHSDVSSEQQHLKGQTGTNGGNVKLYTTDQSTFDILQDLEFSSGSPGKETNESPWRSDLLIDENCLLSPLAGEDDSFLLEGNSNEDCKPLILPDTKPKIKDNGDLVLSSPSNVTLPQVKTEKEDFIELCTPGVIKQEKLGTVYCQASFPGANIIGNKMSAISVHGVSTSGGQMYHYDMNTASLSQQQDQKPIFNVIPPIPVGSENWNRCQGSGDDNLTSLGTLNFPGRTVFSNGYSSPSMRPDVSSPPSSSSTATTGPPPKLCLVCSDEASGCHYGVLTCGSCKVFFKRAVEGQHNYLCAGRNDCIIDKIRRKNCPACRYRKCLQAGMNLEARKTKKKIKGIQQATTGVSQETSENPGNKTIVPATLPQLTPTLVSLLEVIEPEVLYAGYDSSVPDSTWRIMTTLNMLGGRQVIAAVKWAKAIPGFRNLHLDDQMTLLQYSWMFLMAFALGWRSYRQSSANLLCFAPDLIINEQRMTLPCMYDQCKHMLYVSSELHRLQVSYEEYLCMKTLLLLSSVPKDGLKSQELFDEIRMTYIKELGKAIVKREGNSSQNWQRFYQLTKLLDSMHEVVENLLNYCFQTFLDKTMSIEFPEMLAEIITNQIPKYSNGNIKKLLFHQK
Cytochrome P450 2C9 (Homo sapiens), sequence (P11712 whole entry, looked up): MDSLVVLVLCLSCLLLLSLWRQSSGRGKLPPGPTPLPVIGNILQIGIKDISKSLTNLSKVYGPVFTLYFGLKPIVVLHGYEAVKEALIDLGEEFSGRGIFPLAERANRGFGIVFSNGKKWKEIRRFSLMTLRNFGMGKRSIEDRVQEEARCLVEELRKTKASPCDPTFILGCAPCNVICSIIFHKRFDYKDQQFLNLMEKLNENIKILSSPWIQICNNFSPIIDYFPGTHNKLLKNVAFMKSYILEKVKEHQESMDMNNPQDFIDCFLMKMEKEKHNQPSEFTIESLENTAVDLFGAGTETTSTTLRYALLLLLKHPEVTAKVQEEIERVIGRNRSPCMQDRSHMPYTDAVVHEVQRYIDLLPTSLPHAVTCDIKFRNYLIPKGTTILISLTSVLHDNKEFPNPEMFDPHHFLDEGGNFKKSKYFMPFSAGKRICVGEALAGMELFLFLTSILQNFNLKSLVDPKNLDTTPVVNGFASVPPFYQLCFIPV
Cytochrome P450 3A4 (Homo sapiens), sequence (P08684 whole entry, looked up, canonical isoform): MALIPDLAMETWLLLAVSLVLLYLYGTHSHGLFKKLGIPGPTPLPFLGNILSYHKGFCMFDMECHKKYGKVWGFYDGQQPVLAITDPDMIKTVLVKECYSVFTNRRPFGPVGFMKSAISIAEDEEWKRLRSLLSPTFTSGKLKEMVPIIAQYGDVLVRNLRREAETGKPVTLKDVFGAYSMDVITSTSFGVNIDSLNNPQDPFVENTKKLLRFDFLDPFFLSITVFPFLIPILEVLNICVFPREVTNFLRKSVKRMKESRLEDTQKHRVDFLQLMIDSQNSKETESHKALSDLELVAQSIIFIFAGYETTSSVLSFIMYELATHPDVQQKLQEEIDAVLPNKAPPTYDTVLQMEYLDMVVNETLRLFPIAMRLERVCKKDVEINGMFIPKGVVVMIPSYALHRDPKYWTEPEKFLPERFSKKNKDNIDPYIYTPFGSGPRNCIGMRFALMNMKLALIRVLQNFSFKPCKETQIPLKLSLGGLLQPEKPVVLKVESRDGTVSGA
Nuclear receptor subfamily 1 group I member 2 (Homo sapiens), sequence (O75469 whole entry, looked up): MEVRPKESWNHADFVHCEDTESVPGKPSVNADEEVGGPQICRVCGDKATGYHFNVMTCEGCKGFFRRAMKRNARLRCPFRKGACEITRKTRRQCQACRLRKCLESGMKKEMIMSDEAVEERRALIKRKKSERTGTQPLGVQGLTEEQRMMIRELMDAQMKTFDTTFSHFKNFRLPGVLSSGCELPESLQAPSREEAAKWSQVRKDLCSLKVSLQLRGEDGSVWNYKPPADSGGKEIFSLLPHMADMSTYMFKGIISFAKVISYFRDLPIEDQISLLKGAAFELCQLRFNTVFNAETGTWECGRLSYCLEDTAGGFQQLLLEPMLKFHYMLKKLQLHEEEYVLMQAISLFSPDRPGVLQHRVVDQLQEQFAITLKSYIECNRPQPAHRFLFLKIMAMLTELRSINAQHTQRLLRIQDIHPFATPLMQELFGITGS

For `O=C(/C=C/c1ccc(O)c(O)c1)O[C@@H]1C[C@](O)(C(=O)O)C[C@@H](O)[C@H]1O`, the Potency entry in assay [1], in [2], in [4], in assay [9], in [10] and in [11] was “inactive” throughout. The Potency entry in assay [13] and in assay [16] was “inactive” in each case. Also, the activation in assay [3] was 5.11% [at 17.1 µM, percent relative to cAMP agonist control]; in assay [6] it was -1.95% [at 30.8 µM]. Further, the activity change, negative = inhibition in [5] is -13.1% [at 30.8 µM]. The outcome in assay [7], in assay [8], in assay [12], in [15] and in assay [17] was inactive. For the same compound, in [14], the max response was 0.087%.
For the compound `CCOC(=O)C1(c2ccccc2)SC(C(=O)OCC)(c2ccccc2)S1` (centres undefined), the Potency entry in assay [1], in assay [2], in assay [3], in assay [5] and in assay [6] was “inactive” each time. Moreover, the Potency in assay [4] was 53.6 µM (active).
In the case of `CC(NC(=O)Nc1ccc(O)cc1)(C(F)(F)F)C(F)(F)F`, the activity change, negative = inhibition in [18] was 5.47% [at 17.2 µM]; in assay [19], 11.8% [at 17.2 µM]; in assay [5], -9.73% [at 30.8 µM]. Also, the compound was called inactive in [20]. In addition, the Potency in [21] was > 20.6 µM. For the same compound, the activation in [22] was 8.6%; in assay [3], -12.7% [at 17.1 µM, percent relative to cAMP agonist control]; in [6], 3.78% [at 30.8 µM]. Moreover, the Potency result in [1], in assay [2] and in [4] was “inactive” in each case.

(Values after PubChem BioAssay (NCATS).)
